About 83,000 compounds went through this panel and 20% of them were active in at least one assay; those are over-represented in the sample as a whole.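 Plates (96-well) were seeded with cells, treated with compound at one concentration, and incubated for 48 hours before percent growth was determined.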 A number with no mark means an inactive call. Active and inactive are the calls of the source. How the source made its calls: active means growth percent below 10; inactive means the rest.
What was measured:
Test in all cases: NCI-60 one-dose screen, 48 h (100 = growth as untreated, 0 = no growth, -100 = all killed)
[1] = test system: SK-MEL-2 melanoma; conditions: 10 µM unless noted
[2] = test system: SN12C renal; conditions: 10 µM unless noted
[3] = test system: UO-31 renal; conditions: 10 µM unless noted
[4] = test system: TK-10 renal; conditions: 10 µM unless noted
[5] = test system: ACHN renal; conditions: 10 µM unless noted
[6] = test system: CAKI-1 renal; conditions: 10 µM unless noted
[7] = test system: A498 renal; conditions: 10 µM unless noted
[8] = test system: CCRF-CEM leukemia; conditions: 10 µM unless noted
[9] = test system: MOLT-4 leukemia; conditions: 10 µM unless noted
[10] = test system: RPMI-8226 leukemia; conditions: 10 µM unless noted
[11] = test system: OVCAR-8 ovarian; conditions: 10 µM unless noted
[12] = test system: OVCAR-5 ovarian; conditions: 10 µM unless noted
[13] = test system: OVCAR-4 ovarian; conditions: 10 µM unless noted
[14] = test system: SK-OV-3 ovarian; conditions: 10 µM unless noted
[15] = test system: IGROV1 ovarian; conditions: 10 µM unless noted
[16] = test system: OVCAR-3 ovarian; conditions: 10 µM unless noted
[17] = test system: HS 578T breast; conditions: 10 µM
[18] = test system: NCI/ADR-RES ovarian; conditions: 10 µM unless noted
[19] = test system: SR leukemia; conditions: 10 µM unless noted

SMILES	growth [1]	growth [2] [%]	growth [3]	growth [4]	growth [5]	growth [6]	growth [7] [%]	growth [8]	growth [9]	growth [10]	growth [11]	growth [12] [%]	growth [13]	growth [14]	growth [15]	growth [16]	growth [17] [%]	growth [18]	growth [19]
Brc1ccccc1Cn1c(-c2cncs2)nc2ccccc21	95.4%	85.1	44.9%	82.6%	72.8%	74.4%	71.6	78%	77.6%	43.3%	79.2%	70.8	72.4%	92.2%	86.9%	86.6%	69.5	83.5%	
COc1cc(-c2nc(-c3nc4cc(C(=O)c5ccccc5)ccc4[nH]3)cc3c2[nH]c2ccccc23)cc(OC)c1OC	87.3%	89.5	73.2%	106%	87.2%	84%	105	57.2%	63%	42%	67.4%	103	96.8%	146%	107%	101%	95.7	88.7%	81.6%
O=C(/C=C/c1ccccc1)C(Br)C(Br)c1ccccc1 (configuration not stated)	40.9%	41.4	-88.1% (active)	-31.1% (active)	-65.9% (active)	-44.4% (active)	85.1	-41.4% (active)	-25% (active)	-42.2% (active)	-20.7% (active)	38.3	13%	86.1%	-45.5% (active)	-31.1% (active)	100	39.7%	-28% (active)
O=C(/C=C/c1ccccc1)n1c(-c2ccccc2)nc2ccccc21	112%	101	89.8%	101%	104%	107%	85.8	97.8%	99.1%	105%	98.9%	95.7	101%	110%	105%	111%	104	104%	
N#Cc1c(N)c(C(=O)c2ccc3c(c2)OCCO3)n2c1CCCC2	6.49% (active)	42.7	34.4%	39.9%	39%	4.26% (active)	38.8	30.5%	12.3%	4.91% (active)	31.5%		81.2%	31.3%	10.8%	-3.73% (active)	36.3	8.36% (active)	-20% (active)
CCN(CC)CCCC(C)Nc1cnc(C(=O)Nc2ccc(Cl)c3cccnc23)cn1 (configuration not stated)	57.8%	31.7	23.8%	57.6%	-54.8% (active)	23.1%	54	5.29% (active)	2.9% (active)	2.2% (active)	27.3%	53.3	51.3%	79.5%	44.2%	-23.7% (active)	51.4	52.2%	1.42% (active)
O=c1c2sc3ccccc3c2nnn1-c1ccc(F)c(Cl)c1	75.4%	70.2	18.1%	29%	4.64% (active)	35.6%	56.6	48.6%	34.3%	57.3%	37.7%	51	-5.65% (active)	-8.62% (active)	21.2%		33	64.5%	-42% (active)
Clc1cc(Br)ccc1-c1ccc(CNCC2CCNCC2)o1	76.8%	86.3	-58.5% (active)	32.2%	3.97% (active)	68.6%	81.8	24%	55.6%	43.8%	33.6%	84.8	-40.7% (active)	67.2%	53.8%	14%	62.4	54.7%	17.2%
c1ccc(C(CC2=NCCCN2)c2ccccc2)cc1	108%	90.9	76.8%	110%	104%	97.6%	111	9.65% (active)	92.7%	116%	101%			95.5%	108%	117%	95.7	101%	103%
COc1ccc(NC(=O)C2c3ccccc3C(=O)N(CC(C)C)C2c2cccs2)cc1 (configuration not stated)	102%	92.1	108%	97.8%	97.3%	92.2%	86.7	92.7%	98.6%	86.3%		97	93.6%	96.5%	117%	102%	92.2		96.5%
Oc1ccc(Cl)cc1-c1cc(-c2ccccc2Cl)[nH]n1	77.5%	69.5	38.6%	86.8%	59%	75.9%	96.1		28.5%	42.3%	71.1%	87.9	13.3%	76.9%	34.2%	21.2%			41.9%
O=C(Oc1c(Cl)c(Cl)c(Cl)c(Cl)c1Cl)C1CCCN1C(=O)OCc1ccccc1 (configuration not stated)	69.9%	60	56.1%	67.3%	17%	90.4%	12.3	10.8%	15.5%	6.32% (active)	34.7%	94.9	51%	46.4%	37.3%	79.1%	73.2	27.6%	30.1%
Clc1ncnc2scc(C3COc4ccccc4O3)c12 (configuration not stated)	107%	86.6	59.5%	110%	96.2%	-18.7% (active)	97	22.3%	74.7%	95.7%	92.8%	94.4	92.8%	115%	121%	106%	92.3	109%	
CC1=C(C(=O)Nc2ccc(F)cc2)C(c2ccc(Cl)cc2)C2=C(CC(C)(C)CC2=O)N1 (configuration not stated)	97.5%	86.7	64%	113%	94.4%	72.7%	54.4	78.8%	73.1%	70%	89.1%	93.5	77.6%	101%	89.6%	89.9%	80.4	87.9%	
O=C(O)C1[S][Sb]([CH](C(=O)O)[CH](C(=O)O)[Sb]2[S]C(C(=O)O)C(C(=O)O)[S]2)[S]C1C(=O)O (configuration not stated)	64.7%	90.2	77.4%	124%	96.5%	96.3%	101	52.9%	63.7%	91.9%	96.2%			103%	87.8%	95.7%	101	104%	50.2%
CCCCCCCCCCCCCC(=S)NCCCC[C@H](NC(=O)OCc1ccccc1)C(=O)Nc1ccccc1	40.5%	27.3	28.6%	44.2%	24.6%	34.5%	55.4	27.3%	21.6%	32%	40.3%	89.5	54.6%	78.2%	54%	22.1%	61.1	34.8%	
C=CCn1c(C)nc2cc(Nc3nc(Nc4ccc5nc(C)n(CC=C)c5c4)nc4ccccc34)ccc21	121%	96.5	89.3%	130%	104%	101%	125	94.8%	101%	98.8%	98.9%	107	99.5%	104%	102%	108%	100	101%	106%

From PubChem BioAssay (NCI)
